Measured values reported in PubChem BioAssay AID624063 (Southern Research Specialized Biocontainment Screening …, 2012).
Measured potencies and affinities stand elsewhere. Active and inactive are the calls of the source. No rule for the calls is given here.

assay: VEEV TC-83 cytopathic effect inhibitors, confirmation, cell-based, set 4 (AID 624063); settings: VEEV TC-83 infected cells; series mostly up to 25 µM; inhibition: at the top concentration

| Structure (SMILES) | inhibition |
| --- | --- |
| CCN1CCN(Cc2nc3ccccc3c(=O)n2-c2ccccc2F)CC1 | -5% (inactive) |
| CCN1CCN(Cc2nc3ccc(C(F)(F)F)cc3c(=O)n2-c2ccccc2F)CC1 | 20.2% (inactive) |
| CC(C)(C)OC(=O)N1CCN(Cc2nc3ccc([N+](=O)[O-])cc3c(=O)n2-c2ccccc2F)CC1 | 1.6% (inactive) |
| O=C(NCc1ccco1)C1CCN(C(=O)c2cc3sccc3n2Cc2ccc(F)cc2)CC1 | 13.5% (inactive) |
